Source: PubChem BioAssay (National Center for Advancing Translational Sciences (NCATS))
Shown are actives, neighbours in structure and some others; about 13% of the full set was active somewhere.
Pf growth 96h = Primary qHTS for delayed death inhibitors of the malarial parasite plastid, 96 hour incubation | P. falciparum luciferase reporter growth, 96 h | AID 504834, 2011 | 320,000 tested, 6.9% active | Potency, µM (doses to about 28.7 µM), inactives show top-dose activity change, negative = inhibition, usual class: inhibitors; further: potency means the concentration at half of the fitted maximal effect
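P. falciparum expressing integrated firefly luciferase grown in erythrocytes (2% hematocrit, 0.05% parasitemia final) with compounds for 96 hours at 37 C, 5% CO2. Growth inhibition read as loss of luminescence after adding luciferase detection reagent.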
HCV inh = qHTS Assay for Inhibitors of Hepatitis C Virus (HCV) | 340,000 tested, 3.4% active | Huh7.5.1 HCVcc-Cre infection, luciferase reporter, 44 h | Potency, µM (titrated, usually from 41.8 µM), for the others: top-dose activity change, negative = inhibition, hits mostly inhibitors; further: potency means the concentration at half of the fitted maximal effect
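Compounds are dispensed onto cells plated 4 h earlier at 1,000 per well, with HCVcc-Cre virus (about 0.5 moi) added next. Following 44 h of culture, luminescent signal is measured for 15 sec after 15 min with substrate at room temperature.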
Pf growth 48h = Primary qHTS for delayed death inhibitors of the malarial parasite plastid, 48 hour incubation. P. falciparum luciferase growth in erythrocytes, 48 h. Potency, µM (series often up to 28.7 µM), for the others: at the highest dose activity change, negative = inhibition, actives largely listed as inhibitors. 310,000 tested, 5.9% active. AID 504832, 2011; further: potency means the concentration at half of the fitted maximal effect
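Parasite viability was followed by luminescence of a genomically integrated firefly luciferase. Cultures held 0.1% parasitemia at 2% hematocrit (final), incubated under 5% CO2 at 37 C.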
HCMV inh = qHTS Assay for inhibitors of the human cytomegalovirus (HCMV); HFF cells, HCMV-luciferase reporter, 72 h; stronger effect = lower value; activity change, negative = inhibition, % at 57.5 µM; 410,000 tested, 4.5% active; in the data active means activity change below about -60%; inconclusive means no clear call, values can overlap the other calls; inactive means above about -39%
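Screen run at 2 compound doses on HFFs infected with reporter HCMV, MOI 1 PFU/cell. Luciferase activity from cell lysates at 72 h post infection gave inhibition relative to buffer-only and Salinomycin wells.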
An asterisk follows results filed as active; ? = inconclusive; . = not tested or not shown. Unless noted, the call rests on the fitted dose curve; in most records, active means well fitted inhibition curve with a large enough effect; inconclusive means small, poorly fitted or top-dose-only effect, or another doubt; inactive means no such curve, though single readings can be large or run the other way. On the % scale 0 is the no-effect control and ±100 the full control effect.

SMILES	Pf growth 96h	HCV inh	Pf growth 48h	HCMV inh
COc1ccccc1NC(=S)NCc1cccnc1	?	11%	11%	24
Cc1cccc(C(=O)N2CCNC(=O)C2CC(=O)Nc2ccc(F)cc2)c1 (centres undefined)	.	.	.	8
Cc1ccc(C(=O)/C=C/c2c[nH]c3ccccc23)cc1	84%	?	127%	12
O=C(Nc1ccc(F)cc1F)c1cccc(C(=O)Nc2ccc(F)cc2F)n1	?	-15%	43%	-99*
CCOC(=O)c1c(C)[nH]c(C)c1S(=O)(=O)N(C)CC(=O)Nc1ccc(C)c(F)c1	.	.	.	-3
CCC(C)(C)n1nnnc1C(c1ccc(C)cc1)N1CCC(C)CC1 (centres undefined)	145%	-10%	10µM*	?
CCOc1ccc(CN2CCNC(=O)C2CC(=O)NCCc2ccccn2)cc1 (centres undefined)	31%	6%	11%	-39
CCc1ccc(CNC(=O)C2CCCN(c3nnc(C)c4c(C)n(-c5ccc(OC)cc5)nc34)C2)cc1 (centres undefined)	.	.	.	-30
CCOC(=O)c1cc(C)sc1NC(=O)CSc1nccn1C	20%	13µM*	-3%	?
O=C(Cn1c(=O)n(Cc2ccco2)c(=O)c2cccnc21)Nc1ccccc1F	.	.	.	6
CN(C)CCNC(=O)CN1C(=O)CCn2nc(-c3cn(C)c4ccccc34)cc21	.	.	.	5
COc1ccc(NC(=O)COc2ccc(N(C)S(=O)(=O)c3ccc(Cl)cc3)cc2)cc1OC	?	0.63µM*	?	-88*
CC1(C)O[C@@H]2C[C@H]3[C@@H]4CCC5=CC(=O)CC[C@]5(C)[C@@]4(F)[C@@H](O)C[C@]3(C)[C@]2(C(=O)CCl)O1	3.3µM*	20%	2.6µM*	84
O=C(NC1CCCC1)c1ccc(Cl)c(S(=O)(=O)N2CCCCC2)c1	45%	35µM*	?	-40
COc1ccc(N2C(=O)CC(Sc3n[nH]c(-c4cccc(C)c4)n3)C2=O)cc1 (centres undefined)	?	0%	?	-3
COC(=O)C1CCN(Cc2ccc(OCCCN3CCN(c4ccc([N+](=O)[O-])cc4)CC3)cc2)CC1	10µM*	?	2.3µM*	-32
CCOc1ccc2c(c1)[N+](C)(C)C(C)(C)C=C2C	-24%	0%	1.2µM*	?
COc1cccc(NC(=O)CSc2nc3ccccc3nc2N2CCCC2)c1	1%	10µM*	?	?
Cc1ccc(CNc2ccc(N3CCOCC3)cc2)cc1	0%	?	-1%	-11
CC(C(=O)N1c2ccccc2CC1C)N1CCN(S(=O)(=O)c2ccccc2F)CC1 (centres undefined)	?	-8%	13µM*	-6
C[C@H](NC(=O)c1ccccn1)C(O)c1nc2ccccc2[nH]1 (some centres undefined)	.	.	.	-2
Cc1cc(=O)n2c3ccccc3n(CC(O)CN3CCN(CCO)CC3)c2c1C#N (centres undefined)	?	?	?	-17
Cc1cccc(-c2nc(SCc3cc(=O)c4c(C)cc(C)cc4[nH]3)n[nH]2)c1	.	.	.	-31
Cc1nn(CCC(=O)NNC(=S)Nc2ccc(F)cc2)c(C)c1Br	-8%	20%	7%	54
CC(C)CNC(=O)C(=O)Nc1cc2c3c(c1)C(C)C(=O)N3CCC2 (centres undefined)	15µM*	3%	-24%	47
SMILES	Pf growth 96h	HCV inh	Pf growth 48h	HCMV inh
COc1ccc(-c2noc(-c3ccc(NCCc4ccccc4)c([N+](=O)[O-])c3)n2)cc1	.	.	.	-1
CCC1CCCCN1S(=O)(=O)c1ccc(C(=O)Nc2nnc(-c3cccs3)o2)cc1 (centres undefined)	42%	?	10µM*	.
CCc1ccc(NC(=O)c2sc3nc(C)c(Cl)c(C)c3c2N)cc1	.	.	.	59
O=C1C(=Cc2cccs2)C(=O)c2ccccc21	2%	8%	2%	-19
Cc1noc(C)c1CSCC(=O)Nc1ccc(S(=O)(=O)C(F)F)cc1	4.7µM*	?	-18%	7
CC(C)c1nc2ccc(C(=O)NCCCN3CCN(c4ccccc4F)CC3)cc2o1	.	.	.	-20
COC(=O)c1cc(S(=O)(=O)N2CCN(c3cccc(OC)c3)CC2)cn1C	-3%	-2%	11%	?
O=[N+]([O-])c1cccc(S(=O)(=O)Nc2ccc(S(=O)(=O)N3CCCC3)cc2)c1	.	5%	.	19
Clc1cccc(CSc2nnc(C3CCNCC3)o2)c1	.	.	.	-13
Cc1cccn2c(=O)c(C(=O)NCc3ccc(F)cc3)c(O)nc12	.	.	.	-3
Cc1cc(C)c(C#N)c(N2CCN(c3ccc(F)cc3)CC2)n1	1%	-28%	22%	-18
COc1ccc(O)c(/C=N/Nc2nc(Nc3ccccc3)nc(-n3nc(C)cc3C)n2)c1	2.1µM*	?	1.9µM*	-77*
Cc1cccc(-c2nc(N3CCN(c4ccc(F)cc4)CC3)c3ccccc3n2)c1	.	.	.	12
CC1CCN(S(=O)(=O)c2ccc3c(c2)oc(=O)n3CC(=O)N2c3ccccc3CC2C)CC1 (centres undefined)	-1%	13µM*	.	42
O=S(=O)(c1ccc(F)cc1)N1CCCC1	?	-5%	?	4
COc1ccc(NC(=O)N2CCC(C(=O)c3ccc(F)cc3)CC2)cc1	31%	?	-16%	0
O=C(CSCc1ccc(Cl)cc1)Nc1cc([N+](=O)[O-])ccc1O	26%	2.2µM*	?	-36
COc1ccccc1N1CCN(C(=O)c2cnc(N3CCCCC3)c3ccccc23)CC1	.	.	.	-37
COc1ccc(-c2[nH]ncc2N=Nc2cc(C)cc(C)c2)cc1	?	2.2µM*	?	10
CC(C)(C)OC(=O)N1Cc2ccccc2C[C@H]1C(=O)NCC(=O)Nc1ccc2c(c1)OCCO2	49%	1%	74%	-68*
Nn1c(SCc2ccc(Br)cc2)nnc1-c1ccncc1	-3%	-3%	4%	-63*
CC(=O)C1=CCC(c2ccccc2)N(S(=O)(=O)c2ccccc2)C1 (centres undefined)	.	.	.	-22
CCOc1ccc(Nc2nc(N)nc(CSC(=S)N3CCN(c4ccccc4)CC3)n2)cc1	13µM*	?	12µM*	-29
Cc1ccc(S(=O)(=O)Cn2nnnc2C(c2ccccc2)N2CCN(c3ccccc3)CC2)cc1 (centres undefined)	?	-18%	13µM*	4
Cc1nc(Cl)c(C(=O)NC(=O)NCc2ccccc2)c(C)c1Cl	13µM*	-10%	6%	11
SMILES	Pf growth 96h	HCV inh	Pf growth 48h	HCMV inh
CCCn1cc(SCC(=O)NC2CCCC2)c2ccccc21	?	-13%	9.3µM*	-28
Cc1ccc(CN2CC(C(=O)Nc3ccc(C)c(S(=O)(=O)N4CCCCC4)c3)CC2=O)cc1 (centres undefined)	.	?	.	-66*
Cc1cc(Cl)n2c(nc3ccccc32)c1C#N	?	?	8.3µM*	-22
Cc1ccc(-n2nc3c(N4CCCC(C(=O)NCc5ccccc5C)C4)nnc(C)c3c2C)cc1 (centres undefined)	.	.	.	-64*
Cc1cc(NCCC(C)C)n2nc(C)c(-c3ccccc3)c2n1	.	8.9µM*	9.3µM*	12
CSc1cccc(NC(=O)N2CCCC(CNS(=O)(=O)Cc3ccccc3)C2)c1 (centres undefined)	9.3µM*	-16%	-5%	-22
